JMJD2C inh: blocks human GASC-1 demethylase activity | GST-JMJD2C(1-420) H3K9me3 demethylation, DELFIA europium | inhibition, % at 2.35 µM | 330,000 compounds, 0.069% hits | AID 2099;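 active means more than half of a compound's replicate wells show inhibition beyond 50%, single wells judged on their own value; inconclusive means some, but no more than half, of replicates pass 50% inhibition; inactive means no replicate passes 50% inhibition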;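 further: signal counts dimethyl H3K9 product captured on neutravidin plate; 0% = median of DMSO wells and 100% = 0.3 times that DMSO median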
PKA-R2B activ: PKA-R2B complex activation. PKA-R2B holoenzyme dissociation, Cy5-IP20 fluorescence polarization; R2B truncated from residue 108, S112A mutant; 0% DMSO only, 100% 113 µM cGMP. activation, % at 11.4 µM. 340,000 compounds, 0.079% hits. AID 504700;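 active means activation above a cutoff set at the mean over all compounds plus 3 SD, cut at about 18% in these data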;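 further: higher means more holoenzyme dissociation and a rise in polarization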
Target sequence (P31323 whole entry, looked up, other chains not shown, the tested form may be a part): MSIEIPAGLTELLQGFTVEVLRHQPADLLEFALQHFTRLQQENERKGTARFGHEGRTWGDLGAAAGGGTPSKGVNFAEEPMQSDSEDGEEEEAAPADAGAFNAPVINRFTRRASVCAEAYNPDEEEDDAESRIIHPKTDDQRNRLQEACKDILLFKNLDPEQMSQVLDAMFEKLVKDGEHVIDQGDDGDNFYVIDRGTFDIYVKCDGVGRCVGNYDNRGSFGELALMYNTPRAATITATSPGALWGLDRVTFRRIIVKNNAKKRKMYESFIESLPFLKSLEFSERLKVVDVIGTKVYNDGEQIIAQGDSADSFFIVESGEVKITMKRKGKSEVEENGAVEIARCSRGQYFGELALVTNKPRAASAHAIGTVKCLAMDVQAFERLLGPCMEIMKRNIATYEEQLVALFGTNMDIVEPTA
Yeast superoxide: lowers age-related superoxide in aged yeast cells | S. cerevisiae aged cells, superoxide DHE fluorescence; hits give low values | superoxide response (% of plate mean), % at 10 µM | 330,000 compounds, 0.18% hits | AID 2690;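 active means superoxide response under a set limit, about three screen SD below normal, cut at about 65% in these data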;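 further: yeast aged for seven days with compound at 30 °C before DHE staining; 100% = average MFI of all compound-treated wells on the plate with controls excluded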
PKA-R1A act: activates the PKA-R1A holoenzyme complex; PKA-R1A dissociation, Cy5-IP20 fluorescence polarization; scaled: DMSO 0%, 113 µM cGMP 100%; activation, % at 11.4 µM; 340,000 compounds, 0.083% hits;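 active means percent activation above the mean of all tested compounds plus 3 SD, cut at about 19% in these data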;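 further: higher means more PKAc released from R1A so a rise in polarization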
PolyA inhibitor: blocks polyadenylation in yeast reporter cells. 300,000 compounds, 0.02% hits. activity score, % at 12 µM. S. cerevisiae SKY197-pL101 polyadenylation reporter, beta-gal luminescence; efflux-impaired pdr1/pdr3 knockout yeast; score 100 = 6 SD above DMSO;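 active means lowest replicate activity score at least 50, where 100 means six control SD above control mean; inconclusive means lowest score under 50 but half or more replicates reach 50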;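 further: yeast exposed to compound for 9 h at 30 °C; higher score means more reporter readthrough which indicates perturbed polyadenylation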
V-ATPase pH: alters yeast V-ATPase proton transport; S. cerevisiae, pHLuorin cytosolic pH fluorescence; 350,000 compounds, 0.37% hits; AID 504577; response, % at 10 µM; in the data active means response mostly above about 7.3%, no sharp cut-off; inactive means mostly below about 5.4%; further: actives read high
CR mimetic CP: yeast aging superoxide inhibition, cherry pick confirmation. shares compounds with Yeast superoxide. S. cerevisiae aging, superoxide DHE fluorescence; hits give low values. superoxide response (% of plate), % at 10 µM. 850 compounds, 1% hits;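 active means superoxide signal below 65% of the plate average of sample wells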;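 further: cells aged with compound for 7 days at 30 degrees C before staining; 100% equals mean DHE fluorescence of all compound wells on the plate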
DHE fluor count: DHE fluorescence interference, counter-screen artifact; S. cerevisiae BY4741, flow cytometry; hits give low values; fluorescence response, % at 10 µM; 850 tested, under 10 active; shares compounds with Yeast superoxide;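 active means fluorescence response below 15%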;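 further: percent of the mean fluorescence averaged over all compound wells on the plate; lower means stronger quenching of DHE signal or ROS scavenging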
Starred values were filed as active, the others as inactive; i = inactive; ? = inconclusive; . = no result shown. Compounds with a hit are over-represented: about 0.78% of the library has one in this group of screens.

SMILES	JMJD2C inh	PKA-R2B activ	Yeast superoxide	PKA-R1A act	PolyA inhibitor	V-ATPase pH	CR mimetic CP	DHE fluor count
O=Cc1cc(CCC(=O)O)ccc1O	2	10	99	3	0	-6	.	.
COc1nc(N(C)C)nc(N(C#N)CCOC(C)=O)n1	-8	1	64*	-2	-5	-8	113	104
COc1ccc(C(=O)COC(=O)c2cc(=O)c3ccccc3o2)c(OC)c1	.	-12	.	-12	.	0	.	.
COc1cc(NC(=O)CN2CCN(c3ccccn3)CC2)cc(OC)c1OC	7	0	100	5	-7	4	100	93
CCOC(=O)c1c(C)[nH]c(C(=O)COC(=O)CCC2CCCC2)c1C	-6	13	86	6	4	-3	.	.
NNC(=O)CCn1c2ccccc2c2ccccc21	8	1	108	2	1	-1	97	106
OCCNCC(O)Cn1c2ccccc2c2ccccc21 (stereo not given)	-22	-4	117	3	6	-1	91	89
CSc1ncc(Cl)c(C(=O)Nc2ccc(C)c(C)c2)n1	-2	0	65*	-8	-4	1	99	114
COc1ccc(C(=O)N2CCN(c3cccc(Cl)c3)CC2)cc1	4	4	101	1	-15	-3	98	108
CSc1nc(-c2ccccc2)cc(C)c1C#N	77	-9	116	5	-10	0	.	.
COc1ccc(-c2nnc(NC(=O)c3ccc(S(=O)(=O)N(C)CC4CCCO4)cc3)o2)c(OC)c1 (stereo not given)	-15	8	100	-3	-15	-4	94	97
Cc1ccc(N2CCN(C(=O)c3ccccc3F)CC2)c(C)c1	12	-1	92	0	-12	-1	99	103
O=C(CN1CCN(c2ccccn2)CC1)Nc1ccc(F)cc1F	-1	3	90	-1	17	1	91	100
COc1cc(C)c(S(=O)(=O)N2CCCC2)cc1C	-1	12	59*	-6	-40	-2	80	92
CCOC(=O)CSc1nnc(-c2ccc(Cl)cc2Cl)o1	-10	8	129	1	-9	4	.	.
CCOC(=O)N1CCN(CC(=O)Nc2sc(CC)cc2C(=O)c2ccc(OC)cc2)CC1	-2	14	58*	-13	9	-5	106	101
O=S(=O)(Nc1ccc(NS(=O)(=O)c2ccccc2)c(Cl)c1)c1ccccc1	.	3	.	6	.	3	.	.
CC(=O)N1CCC(C(=O)Nc2cc(C)cc(C)c2)CC1	26	-1	61*	-13	7	0	103	91
C=CCNC(=O)CN1N=C(c2ccc(C)cc2)CCC1=O	-5	2	119	-4	20	8	.	.
Cc1ccccc1-c1nnc(SCC(=O)NC2CCCC2)n1C	5	-7	96	2	-14	-2	.	.
Cc1cc(C(=O)COC(=O)c2ccc(Cl)c(S(N)(=O)=O)c2)c(C)n1C1CC1	6	1	99	2	1	0	.	.
CCc1ccc2oc(C(=O)N3CCN(c4ccccc4OC)CC3)cc(=O)c2c1	5	-8	62*	3	4	-1	106	95
O=C(c1ccc2nc[nH]c2c1)N1CCN(c2cccc(Cl)c2)CC1	-15	-3	97	-6	10	0	.	.
CSc1ncc(Cl)c(C(=O)Nc2ccccc2[N+](=O)[O-])n1	3	11	102	-2	-3	0	.	.
CC(C)Cn1cc(C(=O)NCc2cccs2)c2c3ccccc3n(C)c2c1=O	-17	-11	62*	2	-6	-5	125	119
